# Compound activity from PubChem BioAssay.
# CYP2C19 activ: cytochrome P450 2C19 (human) activation; AID 1025; 96,000 tested, under 10 active; P33261; activation factor at 5 µM; recombinant CYP2C19, luciferin-H EGE luminescence; active compounds read high; 0 = fully inhibited enzyme, 1 = untreated enzyme;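 active = activation factor of at least 2 at 5 µM in the primary screen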;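 note: 0 = wells with 2.5 mM tranylcypromine and 1 = vehicle-only wells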
# CYP2C9 inhib: blocks human cytochrome P450 2C9. CYP2C9 Supersomes, luciferin-H conversion, luminescence. P11712. 20% of 96,000 active. inhibition, % at 5 µM;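 active = blocking of liver enzyme CYP2C9 beyond about 50% at 5 µM, limit read from the data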
# Target sequence (P11712 whole entry, looked up): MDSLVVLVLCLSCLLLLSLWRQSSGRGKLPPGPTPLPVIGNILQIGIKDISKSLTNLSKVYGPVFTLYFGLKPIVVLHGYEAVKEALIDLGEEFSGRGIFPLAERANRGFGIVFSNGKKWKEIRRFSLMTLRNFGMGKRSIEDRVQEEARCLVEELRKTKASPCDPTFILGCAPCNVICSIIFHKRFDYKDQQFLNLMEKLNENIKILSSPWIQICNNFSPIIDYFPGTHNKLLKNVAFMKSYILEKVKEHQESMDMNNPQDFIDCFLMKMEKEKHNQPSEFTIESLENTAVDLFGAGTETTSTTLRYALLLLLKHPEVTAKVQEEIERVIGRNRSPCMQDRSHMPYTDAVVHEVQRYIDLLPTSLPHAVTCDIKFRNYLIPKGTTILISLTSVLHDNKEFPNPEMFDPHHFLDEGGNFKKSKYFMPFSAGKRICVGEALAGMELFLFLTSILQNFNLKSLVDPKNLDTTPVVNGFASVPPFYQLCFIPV
# Cav32 inh: human Cav3.2 channel inhibition, primary screen. O95180. Cav3.2-expressing cells, Fluo-4 calcium fluorescence FDSS; active compounds read low. B-score at 10 µM. 4% of 100,000 active. AID 449739;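 active = single-dose well whose peak fluorescence ratio is a statistical outlier from its plate by either plate-standardised score or position-corrected B-score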
# CYP2C9 activ: CYP2C9 (human) activation; P11712; recombinant CYP2C9, luciferin-H conversion, luminescence; active compounds read high; factor 1 = untreated enzyme, 0 = blocked; activation factor at 5 µM; 1.4% of 96,000 active; AID 1024;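 active = activation factor of 2 or more for CYP2C9 at a 5 µM dose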;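 note: 0 = sulfaphenazole-blocked wells and 1 = vehicle-only wells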
# CYP2C19 inhib: human CYP2C19 inhibition | CYP2C19 Supersomes, luciferin-H EGE luminescence, 30 min | P33261 | 21% of 96,000 active | inhibition, % at 5 µM;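 active = CYP2C19 inhibition above a set limit at 5 µM in the primary screen, cut at about 50% in these data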;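 note: plate controls were negative control wells for no effect and 2.5 mM tranylcypromine positive control for full effect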
# Starred values were filed as active, the others as inactive; / = no result given. An excerpt weighted towards active compounds, which were near 27% of everything screened.
SMILES,CYP2C19 activ,CYP2C9 inhib,Cav32 inh,CYP2C9 activ,CYP2C19 inhib
Cn1c(CNC(=O)Nc2ccccc2Cl)nnc1SCc1ccccc1,0.4,31.8,-0.642,0.7,64.4*
CCN(CC(=O)Nc1ccccc1Br)Cc1nc2ccccc2c(=O)[nH]1,0.5,49.5,0.503,0.5,53.7*
CCn1c(SCC(=O)NC(C)(C)C)nnc1-c1ccoc1C,/,/,2.16,/,/
COc1cc(NS(=O)(=O)c2ccc(NC(=O)C34CC5CC(CC(C5)C3)C4)cc2)ncn1,1,-19.2,1.35,1.2,-1.2
CCC(c1nnnn1CCc1ccccc1)N1CCN(C(=O)c2ccco2)CC1 (stereo not given),0.9,12.0,0.375,0.9,6.1
Cc1cccc(NC(=O)Cn2cnc3ccccc3c2=O)c1C,0.9,10.5,1.45,0.9,8.1
Cc1ccc(S(=O)(=O)Cn2nnnc2C(c2ccccn2)N2CCN(c3ccccc3)CC2)cc1 (stereo not given),0.3,68.5*,-1.88,0.3,72.4*
Cn1c(SCC(=O)NCCc2ccccc2)nnc1-c1ccco1,1.1,-14.6,0.107,1.1,-6.7
CC1(C)C2CCC1(CS(=O)(=O)N1CCOCC1)C(=O)C2 (stereo not given),1,-35.9,0.0767,1.4,0.4
COc1cc(C(=O)Nc2cc(Cl)ccc2C)c(-n2cnnn2)cc1OC,1.1,-18.6,0.0865,1.2,-12.2
Cc1ccc(C(C)C)cc1OCCOCCN1CCCC1,0.9,-3.3,-0.0177,1,11.6
CC(=O)Oc1ccc(CCC(C)OC(C)=O)cc1 (stereo not given),0.9,3.9,-0.289,1,10.2
COc1ccc(CNC(=O)C2CC(c3cc(C(F)(F)F)cc(C(F)(F)F)c3)=NO2)cc1 (stereo not given),/,/,-0.0345,/,/
Cc1csc2nc(CNS(=O)(=O)c3cccnc3)cn12,/,/,1.59,/,/
CC(=O)NC1CC(C)(C)N(OC(C)=O)C(C)(C)C1,0.8,-3.1,/,1,17.6
Clc1ccc(Cl)c(-c2ccc(/C=N/c3ncn[nH]3)o2)c1,1,-187.2,1.6,2.9*,3.8
Cc1cc2ncn(C(=O)c3ccc4c(c3)OCO4)c2cc1C,1,-6.8,0.624,1.1,-2.2
O=C(O)C[C@H]1c2cc(F)ccc2S(=O)(=O)N1C1CCCCC1,/,/,1.77,/,/
Cc1cccnc1NC(=O)c1ccc2nc(N)sc2c1,0.9,22.5,-0.565,0.8,5.9
CCC(C)NC(=O)CO/N=C/c1ccc(C(=O)OC)cc1 (stereo not given),0.7,68.7*,0.288,0.3,30.8
COc1ccc(C(=O)C(OC(=O)c2ccccc2)c2ccccc2)cc1 (stereo not given),0.4,70.5*,/,0.3,59.0*
COc1cccc(NC(=O)CN2C(=O)COc3ccc(Cl)cc32)c1,0.1,78.4*,-5.42*,0.2,91.7*
Cc1ccc(NC(=O)Cc2ccc(F)cc2)cc1,0,18.3,0.317,0.8,97.1*
COc1cccc(OC)c1C(=O)NNC(=O)c1cccc(COc2ccc3c(c2)CCC3)c1,0.4,27.9,/,0.7,57.2*
CCOC(=O)C1CCN(C(=O)c2c(-c3c(F)cccc3Cl)noc2C)CC1,0.9,28.1,1.03,0.7,5.5
SMILES,CYP2C19 activ,CYP2C9 inhib,Cav32 inh,CYP2C9 activ,CYP2C19 inhib
CS(=O)(=O)NCCSCc1ccc(Cl)cc1,0.8,11.4,0.836,0.9,19.0
Cc1c(NC(=O)CSc2ccc3c(c2)OCCO3)c(=O)n(-c2ccccc2)n1C,1.1,0.5,-0.0848,1,-7.0
Cc1cc(C)c(S(=O)(=O)c2ccccc2)c(Cl)n1,0.3,-222.1,0.729,3.2*,68.8*
Cc1ccc(NC(=O)COC(=O)c2ccn(C)n2)cc1,0.2,34.9,0.341,0.7,79.0*
O=C(NC1CC1)C1=C[C@@H](c2csc3ccccc23)C[C@@H](OCCCCO)O1,/,/,0.276,/,/
CC(C)(C)c1ccc(C(=O)Nc2ccccc2NC(=O)c2ccco2)cc1,/,/,-2.65,/,/
Cc1ccc(NS(=O)(=O)c2ccc(N3C(=O)CCC3=O)cc2)cc1,0.4,44.2,0.33,0.6,64.3*
Cc1[nH]nc(-c2ccc(O)c(C)c2O)c1Oc1ccccc1,0,100.3*,-4.76,0,100.3*
COc1ccc(CNC(=O)CN(C(=O)c2cc3sccc3n2C)C2CCCC2)cc1,0.9,15.4,-0.664,0.8,6.1
CC1Cc2cc(/C(O)=C3\C(=O)C(=O)N(CCN(C)C)C3c3ccccc3F)ccc2O1 (stereo not given),1,-5.0,0.314,1.1,-4.5
Cc1ccc(C)n1N1C(=O)/C(=C\c2ccc(Cl)cc2)SC1=S,1.1,16.0,0.0289,0.8,-8.2
CCOC(=O)c1oc2ccc(CNC(C)(C)C)c(Cl)c2c1C,/,/,2.21,/,/
Nc1nonc1-c1nc2ccccc2n1CC(=O)NC1CCCC1,0.5,32.7,0.251,0.7,52.1*
O=C(Nc1ccccc1C(=O)O)c1ccc(NC(=O)c2ccc(Br)o2)cc1,0.8,78.0*,-0.0878,0.2,23.1
O=C(CSc1ncnc2c(-c3ccc(Cl)cc3)nsc12)c1ccccc1,1,8.8,-0.883,0.9,-0.3
CCCCNC(=O)CSc1nc2ccsc2c(=O)n1C1CCN(C(=O)OCC)CC1,0.6,56.0*,0.52,0.4,36.2
O=C1NCCN1Cc1ccccc1F,/,/,-0.469,/,/
CCOc1ccc(N2CC(C(=O)Nc3ccccc3F)CC2=O)cc1 (stereo not given),0.8,67.8*,0.954,0.3,16.2
Fc1ccc(NC(=S)NCc2ccccn2)cc1,0.9,-1.7,1.26,1,13.1
O=S(=O)(c1ccccc1)N1CCn2c(nc3ccccc32)C1,0.3,24.2,0.921,0.8,71.1*
CC(C#N)Sc1nc2ccccc2c(=O)n1-c1ccccc1 (stereo not given),1,33.4,-2.39,0.7,-4.8
O=C(CSc1nnc(-c2cccs2)o1)OC1CCCCC1,0.5,36.6,-0.625,0.6,47.4
CCCc1cc(-c2n[nH]c(C(=O)OCC)c2-c2cscn2)c(O)cc1O,0.4,66.7*,0.0696,0.3,55.6*
CSc1nsc(SCc2ccc(F)cc2)n1,0.2,8.6,0.328,0.9,79.4*
O=C(c1ccc(F)cc1)C1CCN(C(=O)NC2CCCCC2)CC1,0.6,23.9,1.27,0.8,37.5
Cc1cccc(CSCCNC(=O)c2ccc(N(C)S(=O)(=O)c3ccccc3)cc2)c1,0.4,88.8*,-3.95*,0.1,60.9*
CCOC(=O)c1cc2c(ccn2C)n1CC(=O)N1CCC(Cc2ccccc2)CC1,0.8,47.4,-1.16,0.5,19.5
CCOC(=O)CSc1nnc(CNC(=O)c2cccs2)n1-c1cc(C)ccc1C,1,20.5,-0.0322,0.8,-1.4
Cc1cc(C)cc(SCc2noc(C(=O)NCCC(C)C)c2C(=O)NCCC(C)C)c1,/,/,-0.262,/,/
